Experimental data taken from PubChem BioAssay (NCATS).
Results filed as inconclusive are left out. The source made the active and inactive calls. Unless noted, the call rests on the fitted dose curve; in most records, active means well fitted curve in either direction with a large enough effect (not every such curve was filed as active); inconclusive means small, poorly fitted or top-dose-only effect, or another doubt; inactive means flat fitted curve, though single readings scatter.

Assays:
[1] = molecular target: Lysosomal acid glucosylceramidase (Homo sapiens) (UniProt P04062); assay: Glucocerebrosidase-p2 (AID 348; in the data active means potency below about 10 µM; further: potency means the concentration at half of the fitted maximal effect); details: purified GBA, blue fluorogenic substrate, 40 min
In short: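 Normal human glucocerebrosidase (0.2 nM) with blue fluorogenic substrate (80 uM final) in citrate/phosphate pH 5.9 with 10mM sodium taurocholate, 0.01% tween-20; 40 min RT, NaOH/glycine stop; fluorescence Ex 365/Em 440; AC50 from a titration from 0.6 nM upwards.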

[2] = AP1 Signaling Pathway (AID 357); details: ME-180 AP-1-bla reporter, EGF-induced, beta-lactamase ratio, 5 h; at 7.69 µM (top of the series) unless noted;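 further: ME-180 reporter cells stimulated with EGF at its EC50 level; on the % scale 0 is the no-effect control and ±100 the full control effect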
In short: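 In this screen, ME-180 cells in Opti-MEM with 0.5% dialyzed FBS received EC50 EGF and compound titrations for 5 h. AP-1 reporter beta-lactamase was detected via CCF4 ratio, giving AC50 for positive and negative modulators.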

[3] = NFAT Signaling Pathway (AID 444); details: Jurkat NFAT-bla M1, carbachol, beta-lactamase ratio, 5 h; at 7.69 µM (top of the series) unless noted;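 further: carbachol stimulus at about its EC50 of 1 µM final; on the % scale 0 is the no-effect control and ±100 the full control effect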
In short: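 Jurkat cells with NFAT-driven β-lactamase reporter and co-expressed M1 receptor, stimulated with carbachol (final 1 uM, ~EC50), compound titration, 5 h at 37 °C. CCF4 loaded 1 h at RT; 460/530 nm ratio gave %activity and AC50.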

[4] = Stat Signaling Pathway (AID 446); details: ME-180 (cervical carcinoma) SIE beta-lactamase reporter, IL-6 stimulated, 5 h; at 7.69 µM (top of the series) unless noted;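 further: ME-180 cervical cancer cells given 40 pM IL-6 alongside compound; SIE-controlled beta-lactamase reporter measured as 460/530 nm FRET emission ratio; on the % scale 0 is the no-effect control and ±100 the full control effect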
In short: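 FRET read-out (405 nm excitation, 460/530 nm emission) of a beta-lactamase reporter under a STAT-inducible element in ME-180 cervical carcinoma cells. Cells with compound receive 40 pM IL-6 for 5 h. Values are normalised to AC90 stimulation and AC90 JAK-inhibitor controls.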

[5] = molecular target: Glucocorticoid receptor (Homo sapiens) (UniProt P04150); assay: GR-GFP Redistribution (AID 450;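 active means compounds whose dose series gives a full or clear partial fitted curve of increased nuclear translocation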; further: potency means the concentration at half of the fitted maximal effect); details: U2OS GR-GFP nuclear translocation, laser cytometry, 2 h
[6] = molecular target: Glucocorticoid receptor (Homo sapiens) (UniProt P04150); assay: GR-EFC Redistribution (AID 451; calls by dose curve; further: potency means the concentration at half of the fitted maximal effect); details: CHO-K1 GR-EFC translocation, beta-gal luminescence, 2 h
In short: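 CHO-K1 cells expressing nuclear EA and GR-ED fragments of b-gal; compounds titrated up to 46 uM final, 2 h at 37 C. GR nuclear translocation read as complemented b-gal luminescence after 1 h RT detection.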

[7] = molecular target: Mitogen-activated protein kinase 10 (Mus musculus) (UniProt Q61831); assay: JNK3 AlphaScreen Assay (AID 530); details: JNK3 lysate, c-Jun phosphorylation; series mostly up to 11.4 µM;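 further: kinase came from lysate of stimulated human HepG2 cells; signal reports phosphorylation of biotinylated GST-cJun 1-79 at Ser73 with 10 µM ATP; on the % scale 0 is the no-effect control and ±100 the full control effect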
In short: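 HepG2 lysate (IL-1b/TNFa pre-activated) + biotin-GST-cJun 1-79 + anti-pSer73 cJun; cpd titration, 15 min RT; ATP 10 uM start; Tris pH 7.6, MgCl2, DTT, vanadate; beads in EDTA buffer; AlphaScreen.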

[8] = molecular target: 3',5'-cyclic-AMP phosphodiesterase 4B (Homo sapiens) (UniProt Q07343); assay: qHTS Assay for Inhibitors of PDE-IV (AID 607; active means well fitted activation curve with a large enough effect in the main read-out, with a control signal flat, not every such curve was filed as active; further: % of control where 0% means no effect); details: HEK293 ACTOne CNG channel cells, membrane potential fluorescence; series mostly up to 22.9 µM
In short: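 Cell-based read-out of cAMP via a modified cyclic nucleotide-gated channel and membrane potential dye (535/590 nm) in HEK293 cells expressing PDE4 endogenously. Compounds tested up to 22.9 uM final; 100 uM RO 20-1724 reference.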

Chain of Glucocorticoid receptor (Homo sapiens) (P04150 whole entry, looked up, the tested form may be a part): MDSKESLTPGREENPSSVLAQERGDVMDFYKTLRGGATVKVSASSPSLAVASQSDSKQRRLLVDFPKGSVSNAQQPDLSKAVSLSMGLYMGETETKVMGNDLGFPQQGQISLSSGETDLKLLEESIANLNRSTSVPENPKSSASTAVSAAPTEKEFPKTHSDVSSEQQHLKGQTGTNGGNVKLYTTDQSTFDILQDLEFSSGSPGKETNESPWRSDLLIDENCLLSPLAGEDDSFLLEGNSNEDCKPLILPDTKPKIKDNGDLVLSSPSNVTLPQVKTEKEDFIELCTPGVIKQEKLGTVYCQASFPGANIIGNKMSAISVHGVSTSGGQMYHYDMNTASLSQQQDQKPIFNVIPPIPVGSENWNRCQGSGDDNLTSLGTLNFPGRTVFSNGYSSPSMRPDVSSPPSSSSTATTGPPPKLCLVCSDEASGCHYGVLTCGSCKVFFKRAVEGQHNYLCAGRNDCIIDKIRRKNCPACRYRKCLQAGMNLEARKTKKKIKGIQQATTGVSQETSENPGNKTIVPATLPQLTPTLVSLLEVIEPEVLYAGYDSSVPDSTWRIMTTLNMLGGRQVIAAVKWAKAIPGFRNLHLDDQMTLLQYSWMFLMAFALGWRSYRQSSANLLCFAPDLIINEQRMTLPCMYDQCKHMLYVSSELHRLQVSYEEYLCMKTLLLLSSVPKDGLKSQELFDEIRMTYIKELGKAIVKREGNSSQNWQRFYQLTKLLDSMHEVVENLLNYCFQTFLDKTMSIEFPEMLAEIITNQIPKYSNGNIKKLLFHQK
Chain of Lysosomal acid glucosylceramidase (Homo sapiens) (P04062 whole entry, looked up): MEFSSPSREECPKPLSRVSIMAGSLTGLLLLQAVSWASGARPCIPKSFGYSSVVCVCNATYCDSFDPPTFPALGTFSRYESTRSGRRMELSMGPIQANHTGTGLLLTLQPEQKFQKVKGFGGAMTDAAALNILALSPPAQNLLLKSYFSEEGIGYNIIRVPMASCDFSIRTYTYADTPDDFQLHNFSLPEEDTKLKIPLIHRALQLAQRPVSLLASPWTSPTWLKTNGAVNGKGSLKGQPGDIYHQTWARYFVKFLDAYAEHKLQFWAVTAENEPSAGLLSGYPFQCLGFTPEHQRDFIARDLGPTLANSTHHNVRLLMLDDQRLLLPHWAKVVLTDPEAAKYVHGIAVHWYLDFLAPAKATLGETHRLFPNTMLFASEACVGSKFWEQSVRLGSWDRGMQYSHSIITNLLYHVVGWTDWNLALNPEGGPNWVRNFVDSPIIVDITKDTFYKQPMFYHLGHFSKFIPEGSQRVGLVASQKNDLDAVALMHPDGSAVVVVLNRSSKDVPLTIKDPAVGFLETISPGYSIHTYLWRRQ
Chain of 3',5'-cyclic-AMP phosphodiesterase 4B (Homo sapiens) (Q07343 whole entry, looked up): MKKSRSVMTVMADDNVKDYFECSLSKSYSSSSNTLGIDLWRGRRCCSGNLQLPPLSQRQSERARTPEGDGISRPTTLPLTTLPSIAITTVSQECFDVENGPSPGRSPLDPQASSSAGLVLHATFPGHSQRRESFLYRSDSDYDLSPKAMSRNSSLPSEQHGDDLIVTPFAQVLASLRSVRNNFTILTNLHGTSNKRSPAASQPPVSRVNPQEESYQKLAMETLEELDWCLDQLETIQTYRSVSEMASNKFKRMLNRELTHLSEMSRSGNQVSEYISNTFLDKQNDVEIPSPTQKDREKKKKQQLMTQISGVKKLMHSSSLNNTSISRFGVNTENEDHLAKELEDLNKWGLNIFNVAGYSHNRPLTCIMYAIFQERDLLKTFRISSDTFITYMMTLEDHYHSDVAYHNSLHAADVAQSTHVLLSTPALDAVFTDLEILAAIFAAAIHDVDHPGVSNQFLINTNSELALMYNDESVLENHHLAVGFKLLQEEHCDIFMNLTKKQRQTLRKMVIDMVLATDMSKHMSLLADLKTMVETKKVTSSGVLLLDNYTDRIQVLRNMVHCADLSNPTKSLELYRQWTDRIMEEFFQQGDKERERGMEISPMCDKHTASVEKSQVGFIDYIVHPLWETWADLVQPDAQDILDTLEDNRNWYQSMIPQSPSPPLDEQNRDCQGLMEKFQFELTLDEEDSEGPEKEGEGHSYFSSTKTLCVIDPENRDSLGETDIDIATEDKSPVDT

Cc1ccc2nc(-c3ccc(NC(=O)c4ccc(N)cc4)c(S(=O)(=O)O)c3)sc2c1
inactive: Potency [1] > 11.4 µM | activity change, negative = inhibition [2] -3.73% | activity change, negative = inhibition [3] 12.1% | activity, negative = inhibition [4] -11.4% | Potency [5] > 46 µM | Potency [6] > 9.22 µM | Potency [7] | Potency [8]

O=C1c2ccccc2C(=O)N1C1(C(=O)NC2(C(=O)O)CCCC2)CCCC1
inactive: Potency [1] > 11.4 µM | activity change, negative = inhibition [2] 0.0237% | activity change, negative = inhibition [3] 10.1% | activity, negative = inhibition [4] 0.797% | Potency [5] > 46 µM | Potency [6] > 9.22 µM | Potency [7] | Potency [8]

CC1(C)CCC(=O)N[C@H]1CC(=O)C[C@H]1NC(=O)CCC1(C)C
inactive: Potency [1] > 11.4 µM | activity change, negative = inhibition [2] -7.26% | activity change, negative = inhibition [3] 13% | activity, negative = inhibition [4] 3.06% | Potency [5] > 46 µM | Potency [6] > 9.22 µM | Potency [7] | Potency [8]

CN(C)CCCSc1nc2ccccc2[nH]1
inactive: Potency [1] > 11.4 µM | activity change, negative = inhibition [2] -0.00775% | activity change, negative = inhibition [3] -10.2% | activity, negative = inhibition [4] 3.11% | Potency [5] > 46 µM | Potency [6] > 9.22 µM | Potency [7] | Potency [8]

NNC(=O)CS(=O)(=O)Nc1ncccn1
inactive: Potency [1] > 11.4 µM | activity change, negative = inhibition [2] -0.0437% | activity change, negative = inhibition [3] 3.94% | activity, negative = inhibition [4] -3.75% | Potency [5] > 46 µM | Potency [6] > 9.22 µM | Potency [7] | Potency [8]

O=C(O)C[C@@H](C(=O)O)C1c2ccccc2-c2ccccc21
inactive: Potency [1] > 11.4 µM | activity change, negative = inhibition [2] -0.496% | activity change, negative = inhibition [3] -1.69% | activity, negative = inhibition [4] -5.83% | Potency [5] > 46 µM | Potency [6] > 9.22 µM | Potency [7] | Potency [8]

[N-]=[N+]=N[C@@H]1[C@H](O)[C@H](CO)O[C@@H]1n1cnc2c(N)ncnc21
inactive: Potency [1] > 11.4 µM | activity change, negative = inhibition [2] -7.07% | activity change, negative = inhibition [3] 9.28% | activity, negative = inhibition [4] -12.3% | Potency [5] > 46 µM | Potency [6] > 9.22 µM | Potency [7] | Potency [8]

CC(=O)c1ccc(O)c(CN(C2CCCCC2)C2CCCCC2)c1O
inactive: Potency [1] > 11.4 µM | activity change, negative = inhibition [2] -2.68% | activity change, negative = inhibition [3] 16% | activity, negative = inhibition [4] -1.55% | Potency [5] > 46 µM | Potency [6] > 9.22 µM | Potency [7] | Potency [8]

NC(=O)[C@@H]1CCCNC1
inactive: Potency [1] > 11.4 µM | activity change, negative = inhibition [2] 9.79% | activity change, negative = inhibition [3] 6.45% | activity, negative = inhibition [4] 14.3% | Potency [5] > 46 µM | Potency [6] > 9.22 µM | Potency [7] | Potency [8]

CN1CCN(c2ccc3nc(-c4ccc5nc(-c6ccc(O)cc6)[nH]c5c4)[nH]c3c2)CC1
inactive: Potency [1] > 11.4 µM | activity change, negative = inhibition [2] -22.4% | activity change, negative = inhibition [3] -8.32% | activity, negative = inhibition [4] 23.8% | Potency [5] > 46 µM | Potency [6] > 9.22 µM | Potency [7] | Potency [8]

C[N+]1(CCN=C=NC2CCCCC2)CCOCC1
inactive: Potency [1] > 11.4 µM | activity change, negative = inhibition [2] 9.01% | activity change, negative = inhibition [3] -4.19% | activity, negative = inhibition [4] -0.107% | Potency [5] > 46 µM | Potency [6] > 9.22 µM | Potency [7] | Potency [8]

NS(=O)(=O)c1ccc(NC(=O)Nc2cccc3ccccc23)cc1
inactive: Potency [1] > 11.4 µM | activity change, negative = inhibition [2] -4.66% | activity change, negative = inhibition [3] 12.6% | activity, negative = inhibition [4] -9.73% | Potency [5] > 46 µM | Potency [6] > 9.22 µM | Potency [7] | Potency [8]

CO[C@@H]1/C=C\O[C@]2(C)Oc3c(C)c(O)c4c(O)c(c(CN5CCN(C)CC5)c(O)c4c3C2=O)NC(=O)/C(C)=C\C=C[C@@H](C)[C@@H](O)[C@H](C)[C@@H](O)[C@H](C)[C@H](OC(C)=O)[C@@H]1C
inactive: Potency [1] > 11.4 µM | activity change, negative = inhibition [2] -8.05% | activity change, negative = inhibition [3] 7.34% | activity, negative = inhibition [4] -6.61% | Potency [5] > 46 µM | Potency [6] > 9.22 µM | Potency [7] | Potency [8]

O=C(O)c1nnsc1-c1ccc(-c2snnc2C(=O)O)cc1
inactive: Potency [1] > 11.4 µM | activity change, negative = inhibition [2] -0.0507% | activity change, negative = inhibition [3] 18.7% | activity, negative = inhibition [4] -0.666% | Potency [5] > 46 µM | Potency [6] > 9.22 µM | Potency [7] | Potency [8]

O=C(O)CN1C(=O)O[C@@H](c2ccccc2)C1=O
inactive: Potency [1] > 11.4 µM | activity change, negative = inhibition [2] -1.65% | activity change, negative = inhibition [3] 11.5% | activity, negative = inhibition [4] -12.2% | Potency [5] > 46 µM | Potency [6] > 9.22 µM | Potency [7] | Potency [8]

O=C(O)c1ccc(C(=O)O)c(C(=O)Nc2ccc3c(c2)Cc2ccccc2-3)c1
inactive: Potency [1] > 11.4 µM | activity change, negative = inhibition [2] 5.18% | activity change, negative = inhibition [3] 4.14% | activity, negative = inhibition [4] -0.756% | Potency [5] > 46 µM | Potency [6] > 9.22 µM | Potency [7] | Potency [8]

Cn1c(N)nc2c(nc(OCc3ccccc3)n2[C@@H]2O[C@H](CO)[C@@H](O)[C@@H]2O)c1=O
inactive: Potency [1] > 11.4 µM | activity change, negative = inhibition [2] 2.38% | activity change, negative = inhibition [3] 6.31% | activity, negative = inhibition [4] -1.71% | Potency [5] > 46 µM | Potency [6] > 9.22 µM | Potency [7] | Potency [8]
